In the library only some 18% were active in any assay of this set; here they are far more common.
Gal4-VP16 FLuc: inhibits Gal4-VP16 luciferase reporter, ROR gamma counter-screen | Drosophila S2 Gal4-VP16 UAS-luciferase, luminescence, 20 h | Potency, µM (titrated, usually from 53.6 µM), actives largely listed as inhibitors | hit rate 3.5% among 310,000;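 note: Gal4-VP16 expression switched on by copper sulfate through the metallothionein promoter; nearly all actives have a fitted effect of over 50% in size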
TDP1 cell noCPT: qHTS for Inhibitors of human tyrosyl-DNA phosphodiesterase 1 (TDP1): qHTS in cells in absence of CPT. AID 686978, 2013. DT40 Tdp1-/- hTDP1 cells, no CPT, ATP luminescence, 48 h. Potency, µM (highest dose often 46.2 µM), most hits filed as inhibitors. hit rate 15% among 420,000; note: nearly all actives have a fitted effect of over 55% in size
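Cells were dispensed at 400 per well, compounds added by pin tool, plates incubated ≥48 hr at 37 °C, then CellTiter-Glo added for 30 min at room temperature before luminescence reading. Line: DT40 Tdp1-/- complemented with hTDP1; camptothecin omitted.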
DT40 TDP1 CPT: DT40-hTDP1 cell growth loss with CPT; hit rate 12% among 420,000; chicken DT40 Tdp1-/-;hTDP1 cells + 20 nM CPT, ATP luminescence, 48 h; Potency, µM (doses to about 46.2 µM), most hits filed as inhibitors; note: nearly all actives have a fitted effect of over 55% in size
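Cell growth measured by CellTiter-Glo luminescence after a minimum 48 h, 37 C compound exposure with 20 nM CPT in Tdp1-knockout DT40 cells stably expressing hTDP1, seeded 400/well; qHTS titration format.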
IL1B secr inh: inhibitors of inflammasome signaling (IL-1 beta secretion); THP-1 LPS/ATP IL-1B secretion, AlphaLISA, 16 h; hits give low values; activity change, % at 57.5 µM; hit rate 4.7% among 360,000; in the data active = activity change below about -50%; inconclusive = mostly about -30% to -49%
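Secreted IL-1B measured by AlphaLISA bead assay after 16 h compound exposure of THP-1 cells; compounds (final up to 57.5 uM) added 1 h before LPS (250 ng/mL) and ATP (1.25 mM) stimulation; lower signal means less secretion.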
RORgamma inh: blocks mouse ROR gamma transcriptional activity | P51450 | hit rate 5.4% among 310,000 | AID 2551 | Potency, µM (highest dose often 53.6 µM), usual class: inhibitors | Drosophila S2 Gal4-RORgamma UAS-luciferase reporter, 20 h; note: nearly all actives have a fitted effect of over 60% in size
Target sequence (P51450 whole entry, looked up, the tested form may be a part): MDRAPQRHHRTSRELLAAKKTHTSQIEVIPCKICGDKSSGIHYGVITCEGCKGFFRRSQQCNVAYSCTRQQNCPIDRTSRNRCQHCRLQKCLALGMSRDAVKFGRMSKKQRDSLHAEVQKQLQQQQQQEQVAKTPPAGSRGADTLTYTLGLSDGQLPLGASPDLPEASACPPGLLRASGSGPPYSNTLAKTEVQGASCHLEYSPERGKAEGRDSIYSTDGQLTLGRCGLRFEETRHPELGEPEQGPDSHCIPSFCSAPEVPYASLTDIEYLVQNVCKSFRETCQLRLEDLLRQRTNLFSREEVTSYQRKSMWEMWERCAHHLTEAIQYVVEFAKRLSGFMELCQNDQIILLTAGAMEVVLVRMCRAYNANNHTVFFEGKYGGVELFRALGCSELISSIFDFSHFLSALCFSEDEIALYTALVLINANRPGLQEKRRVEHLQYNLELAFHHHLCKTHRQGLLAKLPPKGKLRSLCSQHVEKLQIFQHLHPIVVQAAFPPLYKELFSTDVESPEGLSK
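Drosophila S2 cells stably expressing Gal4-DBD/mouse RORγ fusion under metallothionein promoter plus UAS-luciferase; compound 1 h, then 700 uM CuSO4 induction for 20 h at ambient temperature; inhibition read as reduced luminescence.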
LDHA inh: LDHA (human) enzyme inhibition | P00338 | purified LDHA, NADH/diaphorase-resazurin fluorescence; hits give low values | activity change, % (values are at about 110 or 230 µM) | hit rate 0.15% among 480,000 | AID 1347041; in the data active = activity change below about -30%; inconclusive = mostly about -25% to -30%
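Enzyme activity of human lactate dehydrogenase 5 (2 nM; 0.06 mM NADH, 0.2 mM pyruvate, 5 min, RT) is measured via a resazurin/diaphorase fluorescence readout of residual NADH.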
Large screens that a line does not name were inactive. Unless noted, calls come from the whole dose curve; as a rule, active = well fitted curve in the direction sought with a large enough effect; inconclusive = small, poorly fitted or top-dose-only effect, or another doubt; inactive = no such curve, though single readings can be large; an effect the other way counts as inactive or inconclusive.

CC1(C(=O)NS(=O)(=O)C2CC2)CCN(C(=O)c2ccc(F)cc2Cl)C1 (configuration not stated)	none (no result: Gal4-VP16 FLuc, RORgamma inh)
Cc1cc(C)c(-c2csc(-c3cc4ccccc4oc3=O)n2)cc1C	TDP1 cell noCPT inconclusive (no result: Gal4-VP16 FLuc, IL1B secr inh, RORgamma inh)
Cc1[nH]c2ccccc2c1C(=O)C(C)OC(=O)c1ccc2c(c1)NC(=O)CS2 (configuration not stated)	none (no result: Gal4-VP16 FLuc, TDP1 cell noCPT, DT40 TDP1 CPT, IL1B secr inh, RORgamma inh)
Fc1cccc(Cc2noc(CN3CCSCC3)n2)c1	none
Clc1nc2c(-c3ccccc3)nnn2c2ccccc12	TDP1 cell noCPT 3.26µM, DT40 TDP1 CPT 2.59µM, IL1B secr inh -84.4
Fc1cccc(-c2nnn3c2nc(NCc2ccc4c(c2)OCO4)c2ccccc23)c1	TDP1 cell noCPT inconclusive (no result: Gal4-VP16 FLuc, IL1B secr inh, RORgamma inh)
CC(=O)Nc1ccc(/C=N/Nc2nncc3ccccc23)cc1	TDP1 cell noCPT inconclusive, DT40 TDP1 CPT inconclusive, IL1B secr inh inconclusive
COc1ccccc1-c1cc(C(=O)Nc2cc(C)nn2-c2ccccc2)no1	Gal4-VP16 FLuc inconclusive, TDP1 cell noCPT 25.9µM, DT40 TDP1 CPT 18.4µM, RORgamma inh inconclusive
COc1ccc(NC(=O)CCCCCn2nnc3ccccc3c2=O)cc1	none
Cc1cc(C)cc(NC(=O)c2cc(C)nn2C)c1	none
Cc1ccc(-c2csc3nc(CN(C)Cc4ccccc4)[nH]c(=O)c23)cc1	Gal4-VP16 FLuc 6.31µM, TDP1 cell noCPT 25.9µM, DT40 TDP1 CPT inconclusive, RORgamma inh 1.26µM
S=C(S)OC1CC2CC1C1CCCC21 (configuration not stated)	TDP1 cell noCPT inconclusive (no result: Gal4-VP16 FLuc, RORgamma inh)
Cc1ccc(NC(=O)c2nc(S(=O)(=O)Cc3ccc(F)cc3)ncc2Cl)cc1C	TDP1 cell noCPT 2.3µM, DT40 TDP1 CPT 3.7µM (no result: Gal4-VP16 FLuc, IL1B secr inh, RORgamma inh)
CCC(=O)N1N=C(c2ccc(C)cc2)CC1c1ccco1 (configuration not stated)	TDP1 cell noCPT 13µM, DT40 TDP1 CPT 20.6µM, IL1B secr inh inconclusive
CCOc1ccc2nc(NC(=S)N(C)C)sc2c1	Gal4-VP16 FLuc 1.8µM, TDP1 cell noCPT 1.2µM, DT40 TDP1 CPT 1.3µM, RORgamma inh 1µM
C[C@H]1CCCCO[C@H](CN(C)C(=O)C2CCCCC2)[C@@H](C)CN([C@@H](C)CO)C(=O)c2cc(NC(=O)NC3CCCCC3)ccc2O1	TDP1 cell noCPT 20.6µM, DT40 TDP1 CPT 20.6µM (no result: Gal4-VP16 FLuc, RORgamma inh)
O=c1[nH]c(Cc2ccc(F)cc2)nc2scc(-c3ccc(F)cc3)c12	TDP1 cell noCPT 25.9µM, DT40 TDP1 CPT 13µM, RORgamma inh inconclusive
O=C1[C@H]2[C@@H](c3ccccc3)N[C@]3(CCCN(Cc4ccc(C(F)(F)F)cc4)C3=O)[C@H]2C(=O)N1Cc1ccccc1	TDP1 cell noCPT inconclusive, DT40 TDP1 CPT 18µM (no result: Gal4-VP16 FLuc, RORgamma inh)
COc1ccc(CCNC(=O)C2CCCN(S(=O)(=O)c3ccc(F)cc3)C2)cc1 (configuration not stated)	TDP1 cell noCPT 16µM, DT40 TDP1 CPT inconclusive
CC(C)C[C@H](NC(=O)c1ccc2nc(-n3cccc3)sc2c1)C(=O)NCc1ccncc1	none (no result: Gal4-VP16 FLuc, TDP1 cell noCPT, DT40 TDP1 CPT, IL1B secr inh, RORgamma inh)
O=C(NCc1ccc2c(c1)CCN2C(=O)c1ccncc1)c1ccc(Cl)cc1	TDP1 cell noCPT inconclusive, DT40 TDP1 CPT inconclusive (no result: Gal4-VP16 FLuc, IL1B secr inh, RORgamma inh)
O=C(c1ccccn1)C1CCCN(Cc2nc(Cc3cccc(F)c3)no2)C1 (configuration not stated)	TDP1 cell noCPT inconclusive, DT40 TDP1 CPT inconclusive
CC1=NN(C(=O)c2c(Br)c(C)nn2C)C(O)(C(F)(F)F)C1 (configuration not stated)	Gal4-VP16 FLuc inconclusive, TDP1 cell noCPT 1.03µM, DT40 TDP1 CPT 1.16µM, RORgamma inh 20µM
O=C1[C@H]2[C@@H](c3ccccc3)N[C@]3(CCCN(Cc4ccc(F)cc4)C3=O)[C@H]2C(=O)N1Cc1ccccc1	TDP1 cell noCPT 16µM, DT40 TDP1 CPT inconclusive (no result: Gal4-VP16 FLuc, RORgamma inh)
Cc1[nH]nc(-c2ccc(OCc3cnn(-c4ccccc4)c3)cc2O)c1Oc1ccc(F)cc1	Gal4-VP16 FLuc 10µM, TDP1 cell noCPT inconclusive, DT40 TDP1 CPT inconclusive, RORgamma inh 7.1µM
O=C(O)C(c1c[nH]c2cc(Br)ccc12)N1CCCN(c2ccc(C(F)(F)F)cn2)CC1 (configuration not stated)	none (no result: Gal4-VP16 FLuc, TDP1 cell noCPT, DT40 TDP1 CPT, IL1B secr inh, RORgamma inh)
CCN(CC)C(=S)Nc1ccc(C(=O)O)cc1	none (no result: Gal4-VP16 FLuc, TDP1 cell noCPT, DT40 TDP1 CPT, IL1B secr inh, RORgamma inh)
COc1ccc(C2C(C#N)=C(N)N(Nc3ccccc3)C3=C2C(=O)CC(C)(C)C3)cc1C (configuration not stated)	IL1B secr inh inconclusive
CC(C)N1C(=O)S/C(=C/c2cn(CC#N)c3ccccc23)C1=O	none (no result: Gal4-VP16 FLuc, TDP1 cell noCPT, DT40 TDP1 CPT, IL1B secr inh, RORgamma inh)
O=C(CSc1nc2ccc(Nc3nc(N4CCOCC4)nc(N4CCOCC4)n3)cc2s1)N1CCOCC1	TDP1 cell noCPT 18.4µM, DT40 TDP1 CPT 20.6µM
CCc1ccc(C(=O)COC(=O)c2ccc(S(=O)(=O)NCc3ccco3)cc2)cc1	none (no result: Gal4-VP16 FLuc, TDP1 cell noCPT, DT40 TDP1 CPT, IL1B secr inh, RORgamma inh)

High-throughput results as filed in PubChem BioAssay.
